# Assay results: PubChem BioAssay (NCATS)
# Where “and” joins values, the source holds several entries; their conditions need not be identical. Equal values may be shown once. Records with an inconclusive call do not appear. Entries that show only a call come without a potency. Values without a mark were called inactive. Calls of active or inactive are those of the source. The call rests on the fitted dose curve; in most records, active means well fitted curve in the direction sought with a large enough effect; inconclusive means small, poorly fitted or top-dose-only effect, or another doubt; inactive means no such curve, though single readings can be large; an effect the other way counts as inactive or inconclusive.
# Assays:
# [1] = target: Cytochrome P450 3A7 (Homo sapiens) (UniProt P24462); assay: Cytochrome P450 family 3 subfamily A member 7 (CYP3A7) small molecule antagonists: luciferase biochemical qHTS assay (AID 1963596); further: nearly all actives have a fitted effect of over 40% in size
# In short: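 Recombinant CYP3A7 P450-Glo luminescent assay: enzyme-proluciferin substrate mix preincubated with compound 10 min at room temperature, reaction started with NADPH regeneration system for 1 h. Luciferin detected by luminescence; ketoconazole as positive control.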
# [2] = Cellular viability qHTS for adrenocortical cancer (ACC) cell line SW-13 (AID 1963989); conditions: SW-13 ACC cells viability, CellTiter-Glo, 48 h; activity (max response): active compounds read low; further: nearly all actives have a fitted effect of over 65% in size; further: potency means the concentration at half of the fitted maximal effect;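 on activity (max response): cells grown in serum-free medium with ITS supplement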
# In short: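 Compound titrations (up to 46 uM final, in DMSO) were applied to SW-13 cells for 48 h at 37C/5% CO2. Reading used CellTiter-Glo after 20 min at room temperature; fitted curves yielded IC50 and efficacy.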
# [3] = Cellular viability qHTS for adrenocortical cancer (ACC) cell line NCI-H295R (AID 1963990); further: nearly all actives have a fitted effect of over 60% in size; further: potency means the concentration at half of the fitted maximal effect
# In short: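 Readout: CellTiter-Glo luminescence, 20 min RT. Exposure: 48 h, 37C/5% CO2. Cells: NCI-H295R, ITS-DMEM serum-free. Range: up to 46 uM. Analysis: 4PL fit, IC50 plus efficacy.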
# Cytochrome P450 3A7 (Homo sapiens), sequence (P24462 whole entry, looked up): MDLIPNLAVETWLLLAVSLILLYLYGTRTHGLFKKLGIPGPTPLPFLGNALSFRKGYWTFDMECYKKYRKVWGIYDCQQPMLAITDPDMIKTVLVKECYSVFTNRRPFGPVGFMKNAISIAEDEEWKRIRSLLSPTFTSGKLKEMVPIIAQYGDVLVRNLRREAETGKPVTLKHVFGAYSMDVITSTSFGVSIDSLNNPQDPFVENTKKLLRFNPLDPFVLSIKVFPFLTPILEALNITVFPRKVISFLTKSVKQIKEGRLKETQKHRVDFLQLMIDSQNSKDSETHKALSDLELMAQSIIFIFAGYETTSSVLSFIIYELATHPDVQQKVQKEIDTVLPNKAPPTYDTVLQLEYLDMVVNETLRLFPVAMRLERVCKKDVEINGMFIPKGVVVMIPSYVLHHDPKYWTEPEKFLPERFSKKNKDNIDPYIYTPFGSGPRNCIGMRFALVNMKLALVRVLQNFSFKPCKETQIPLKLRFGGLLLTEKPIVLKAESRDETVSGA
Compound,Potency [1],activity (max response) [2],Potency [3],"activity change, negative = inhibition [1]","activity change, negative = viability loss [3]",Potency [2]
CC(CN(C)C)C(C)(O)Cc1ccc(Cl)cc1 (configuration not stated),inactive,6.59%,inactive,–,–,–
NS(=O)(=O)c1cc(C2(O)NC(=O)c3ccccc32)ccc1Cl (configuration not stated),inactive,17.7%,inactive,–,–,–
Nc1ccn([C@@H]2O[C@H](CO)[C@@H](O)C2(F)F)c(=O)n1,inactive,-35% and -42.2%,2.06 µM (active) and 794 nM (active),–,–,–
Oc1cn2c(n1)Nc1ccc(Cl)c(Cl)c1C2,inactive,11.3%,inactive,–,–,–
CCCCCCCCCCOc1cc2c(=O)c(C(=O)OCC)c[nH]c2cc1OCC,–,0.0943%,–,9.06% [at 4.83 µM],-5.4% [at 3.81 µM],–
COc1ccccc1OCC1CNC(=O)O1 (configuration not stated),inactive,12.9%,inactive,–,–,–
O=C(O)P(=O)(O)O,inactive,10.2%,inactive,–,–,–
Fc1ccc(C(c2ccc(F)cc2)N2CCNCC2)cc1,inactive,4.07%,inactive,–,–,–
Cc1nc(N)nc(N)c1-c1ccc(Cl)c(Cl)c1,inactive,–,130 nM (active),–,–,231 nM (active)
